High-throughput results from PubChem.
An excerpt weighted towards active compounds, which were near 7% of everything screened.
ATXN viability = cell viability loss in ATXN counter-screen; hit rate 0.49% among 400,000; S2 cells (HEK-293 line with an ATXN2-luciferase reporter) viability, CellTiter-Fluor protease fluorescence, 24 h; AID 651635; Potency, µM (highest dose often 56.7 µM), actives largely listed as cytotoxic; further: potency means the concentration at half of the fitted maximal effect; nearly all actives have a fitted effect of over 40% in size
Integrin act MD = activators of alpha7 integrin expression for muscular dystrophy; alpha7betagal myoblasts, beta-gal FDG fluorescence, 48 h; Potency, µM (doses to about 38.3 µM), without a hit: at the top dose activation, most hits filed as activators; hit rate 0.064% among 350,000; AID 624291;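 further: potency means the concentration at half of the fitted maximal effect; 100% = response of the positive control SU9516; nearly all actives have a fitted effect of over 60% in size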
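alpha7betagal+/- myoblasts (passage 13, 250/well) treated 48 h at 37C with compounds at 1:260 dilution of DMSO stock. Lysed, then beta-galactosidase activity read as FDG fluorescence (ex 480/em 540) after 30 min, with pre-read for autofluorescence.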
ATXN2 expr inh = inhibitors of ATXN2 expression; hit rate 0.72% among 360,000; Potency, µM (doses to about 57 µM), for inactives: top-dose activity change, negative = inhibition, usual class: inhibitors; HEK-293 ATXN2-luciferase reporter, luminescence, 24 h; AID 1745845; further: potency means the concentration at half of the fitted maximal effect; on the % scale 0 is the no-effect control and ±100 the full control effect; nearly all actives have a fitted effect of over 55% in size
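qHTS (up to 57 uM final) was run with 24 h compound exposure of reporter cells at 37 °C. Each well was multiplexed: SteadyGlo luminescence measured ATXN2-luciferase expression after a fluorogenic Gly-Phe-AFC viability readout (25 uM final).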
DRD3 agonist = D3 dopamine receptor (human) agonism | P35462 | D3R DiscoveRx beta-arrestin cells, luminescence, 90 min | max activation, % | hit rate 0.58% among 410,000 | AID 652048; in the data active means max activation above about 30%; further: 0% is about no effect
Target sequence (P35462 whole entry, looked up): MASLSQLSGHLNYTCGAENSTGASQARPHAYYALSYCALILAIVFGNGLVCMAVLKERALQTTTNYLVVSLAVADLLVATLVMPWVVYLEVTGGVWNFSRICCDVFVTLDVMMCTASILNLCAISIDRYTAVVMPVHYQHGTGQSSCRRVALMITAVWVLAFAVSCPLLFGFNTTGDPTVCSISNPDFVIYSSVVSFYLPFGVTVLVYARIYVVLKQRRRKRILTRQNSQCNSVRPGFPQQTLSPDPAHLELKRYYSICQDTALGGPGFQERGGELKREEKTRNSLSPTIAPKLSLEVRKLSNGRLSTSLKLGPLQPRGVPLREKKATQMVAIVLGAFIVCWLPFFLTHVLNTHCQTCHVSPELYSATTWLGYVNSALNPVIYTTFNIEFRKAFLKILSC
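Agonist mode: compounds and dopamine controls were applied to plated cells for 90 min at 37 degrees C after an overnight attachment at 1500 cells/well. Luminescent read-out followed 30 - 60 minutes at room temperature with DiscoveRx detection reagent.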
IL-1B inflam inh = blocks inflammasome-driven IL-1 beta release; activity change, % at 57.5 µM; hit rate 4.7% among 360,000; THP-1 LPS/ATP IL-1B secretion, AlphaLISA, 16 h; stronger effect = lower value; in the data active means activity change below about -50%; inconclusive means mostly about -30% to -49%; further: on the % scale 0 is the no-effect control and ±100 the full control effect
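THP-1 cells pretreated 1 hr with compounds (up to 57.5 uM final), then stimulated with LPS (250 ng/mL final) plus ATP (1.25 mM final); secreted IL-1B measured by AlphaLISA after 16 hr, decreased signal indicating inhibition.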
DRD3 antagonist = blocks the human D3 dopamine receptor; P35462; hit rate 2.5% among 360,000; D3R cells, DiscoveRx beta-arrestin luminescence, antagonist mode; stronger effect = lower value; max response, negative = inhibition, %; in the data active means max response below about -50%; inconclusive means no clear call, values can overlap the other calls; further: on the % scale 0 is the no-effect control and ±100 the full control effect
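Cells plated overnight at 1500 cells/well, then exposed to library compounds with dopamine controls for 90 minutes at 37 degrees C. DiscoveRx reagent added for 30–60 minutes at room temperature; luminescence read, quantitative HTS format.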
* = called active by the depositor; i = inactive; ? = inconclusive; . = not tested or not shown; [ ] = dose if it differs, or a comment. Unless noted, the call rests on the fitted dose curve; in most records, active means well fitted curve in the direction sought with a large enough effect; inconclusive means small, poorly fitted or top-dose-only effect, or another doubt; inactive means no such curve, though single readings can be large; an effect the other way counts as inactive or inconclusive.

SMILES | ATXN viability | Integrin act MD | ATXN2 expr inh | DRD3 agonist | IL-1B inflam inh | DRD3 antagonist
c1ccc(-c2ccc(-c3nc(-c4ccccn4)no3)cc2)cc1 | i | -14% | ? | 15 | -4 | 40
CC[n+]1c(/C=C/c2ccc(OC)c(OC)c2)ccc2ccccc21 | i | 13% | . | 1 | 16 | -6
Cc1ccc(C(=S)N2CCN(Cc3ccccc3)CC2)cc1 | i | 6% | -20% | -26 | -15 | -71*
CC(C)(C)c1ccccc1OCCCCN1CCCC1 | i | -32% | -5% | -17 | 0 | -68*
Cc1[nH]n(-c2ccccc2)c(=O)c1-c1ccccc1 | i | ? | 0% | 1 | 1 | ?
Cc1ccc(NC(=O)C2CCN(S(C)(=O)=O)CC2)cc1Cl | i | 23% | -6% | -10 | -61* | -22
CC(C)(C)N1CC(C(=O)Nc2cccc(Cl)c2Cl)CC1=O (stereo not given) | i | -4% | -8% | 1 | -69* | 23
CCN1CCN(CCn2c(=S)[nH]c3ccccc3c2=O)CC1 | i | -13% | 3% | 1 | 0 | -62*
Cc1cc(N2C(=O)c3ccc(C(=O)Nc4ccc(CC(=O)O)cc4)cc3C2=O)no1 | i | 14% | -15% | 7 | -22 | -6
COc1ccc(C(=O)C(CN2CCCC2)c2ccccc2)cc1 (stereo not given) | . | -67% | ? | -4 | -109* | ?
COc1ccc(-n2ccnc2SCC(=O)Nc2ccc3c(c2)OCO3)cc1 | . | . | . | -15 | . | .
Cc1cccc2sc(NC(=O)CCn3cccc3)nc12 | i | 18% | 1% | -1 | -52* | -17
COc1cccc(C(=O)N2CCN(C3CCCCC3)CC2)c1 | i | -11% | -30% | -12 | -7 | -12
CC(=O)NCCn1c(SCC(=O)NCCC2=CCCCC2)nc2ccccc2c1=O | . | 5% | . | -3 | 21 | -9
Cn1c(=O)c2cc(C(=O)NCCCN3CCN(c4cccc(Cl)c4)CC3)sc2c2ccccc21 | i | . | 0% | -31 | . | .
CCOC(=O)c1c(C)n(-c2ccccc2)c2ccc(OC(=O)c3ccccc3NC(=O)C(C)(C)C)cc12 | 25µM* | . | ? | -17 | . | .
COC(=O)c1c(NC(=O)/C=C/C(=O)O)sc(C)c1-c1ccc(C)cc1 | ? | -13% | ? | -12 | -98* | ?
Cc1nc2scc(C)n2c(=O)c1S(=O)(=O)NCc1ccccc1 | i | -6% | 3% | 2 | 11 | -5
Cc1[nH]c(=O)[nH]c(=O)c1/C=C/C(=O)O | i | ? | 17% | -2 | 21 | 35
CCOC(=O)c1c(NC(=O)CSc2ncccn2)sc2c1CC(C)(C)NC2(C)C | i | 7% | -30% | 3 | -57* | 4
COc1ccc(N/C=C/C(=O)c2ccccc2)cc1 | ? | ? | . | -7 | -3 | -23
CCN(C(=O)CN1C(=O)/C(=C/c2ccccc2F)SC1=S)C1CCS(=O)(=O)C1 (stereo not given) | ? | -11% | . | 3 | 17 | 21
Cc1cc(C)cc(N(CC(=O)Nc2ccccc2)C2=NC3CS(=O)(=O)CC3S2)c1 (stereo not given) | ? | 17% | 38% | -10 | -94* | -12
C/C(N)=C(/C#N)C(=O)CSc1nnc(Cc2ccccc2F)n1N | i | 1% | 3% | 9 | 13 | 8
Cc1ccc(-c2nnc(Nc3ccc4c(c3)OCO4)c3ccccc23)cc1S(=O)(=O)NC(C)C | . | 29% | -26% | -24 | -57* | -7
SMILES | ATXN viability | Integrin act MD | ATXN2 expr inh | DRD3 agonist | IL-1B inflam inh | DRD3 antagonist
COc1cc(CNCCCN2CCOCC2)c(Br)cc1OCC(=O)Nc1ccccc1C | i | -41% | 2% | -13 | -55* | -4
COc1ccc(S(=O)(=O)n2cnc3cc(C)c(C)cc32)cc1 | i | -11% | -9% | 3 | -6 | 2
Cc1sc2ncnc(N3CCC(C(=O)Nc4cc(Cl)ccc4Cl)CC3)c2c1C | i | -4% | -20% | 42* | -1 | 32
COc1ccc(C(=O)N2CCN(Cc3ccccn3)CC2)cc1 | i | -7% | 2% | 1 | -14 | 0
COc1ccccc1NC(=O)c1nnn(Cc2ccccc2)c1NC(C)=O | i | -2% | 0% | -6 | 2 | -70*
Cc1cc(C)c(OCCCON2C(=O)CCC2=O)c(Br)c1 | i | 0% | -8% | 7 | 28 | 9
COC(=O)C1=C(C)NC(=O)/C1=C\c1cc(C)n(-c2ccccc2)c1C | ? | -22% | 45% | 5 | ? | -11
COc1ccc(/C=C/C(=O)CC(O)(c2ccccc2)C(F)(F)F)cc1 (stereo not given) | i | -28% | -21% | 0 | ? | 2
CC(NS(C)(=O)=O)C(c1cccs1)N1CCN(C)CC1 (stereo not given) | i | 15%[7.66 µM] | -9% | -1 | -16 | 10
CCCCN1CC(=O)N2[C@H]3c4cc(OC)ccc4OC[C@@H]3[C@H](C(=O)OCC)[C@]2(C)C1=O | i | -29% | 12% | 3 | -6 | 8
CCN(CC)CCNC(=O)c1ccc(NC2=NC3CS(=O)(=O)CC3S2)cc1 (stereo not given) | i | 10% | 6% | 3 | 0 | 18
CCC(Sc1nc2nccnc2c(=O)n1Cc1ccc(F)cc1)C(=O)NC1CCCCC1 (stereo not given) | . | . | . | 8 | . | .
Cc1cccc(C(=O)OCc2cc(=O)n3ccsc3n2)c1 | i | . | 21% | 6 | . | .
Cc1ccc(F)c(S(=O)(=O)NC(=O)C2(C)CCN2C(=O)c2cccc3ccccc23)c1 (stereo not given) | i | . | 12% | 72* | 26 | 4
COc1ccc(C(CCN2CCCC(C)C2)c2c(OC)cc(OC)c3c(C)cc(=O)oc23)cc1 (stereo not given) | ? | -27% | -3% | -67 | -29 | -89*
Cc1cccn2c(=O)c3cc(S(=O)(=O)c4ccccc4)c(=N)n(Cc4ccco4)c3nc12 | . | 45% | 6%[11.3 µM] | 2 | -18 | 1
O=C(/C=C/c1c(Cl)cccc1Cl)n1cccn1 | i | -29% | -8% | -8 | -52* | -74*
NC(=O)CC(NC(=O)c1ccccc1)c1ccc(N2CCN(c3ccc(F)cc3)CC2)c([N+](=O)[O-])c1 (stereo not given) | ? | -2% | -38% | 8 | -12 | 18
COc1ccc(-n2nc3c(c2NC(=O)c2ccc(Br)o2)CS(=O)(=O)C3)cc1 | i | 13% | 2% | -7 | 10 | 0
Cc1[nH]nc2c1C(c1ccc(-c3ccc(Cl)cc3)o1)C(C#N)=C(N)O2 (stereo not given) | ? | -51% | 4% | -3 | -101* | -2
